Source: the supplement of paper PMC8728848
Many of the other results were omitted from the sample, so the strongest signals are more common in it than they were.

Columns and labels:
Assay in all cases: glycan array binding signal (z-score within array); higher = stronger binding
Details in all cases: glycan notation: IUPAC condensed, linker removed
Fuc(a1-2)Gal = target: Fuc(a1-2)Gal
Method in brief: (§1)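 Glycan array binding is given as a within-array Z-score, which can be read as non-binding when negative. The arrays, 3228 of them, came from the Consortium for Functional Glycomics database and were retained only where the protein sequence was available. Z-scores were averaged across arrays of the same protein sequence at different concentrations or buffers and across linkers.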

[1] = target: Fuc(a1-2)Gal(b1-4)GlcNAc(b1-2)Man(a1-3)[Fuc(a1-2)Gal(b1-4)GlcNAc(b1-2)Man(a1-6)]Man(b1-4)GlcNAc(b1-4)GlcNAc
Method in brief: as §1

[2] = target: Fuc(a1-2)[Gal(a1-3)]Gal(b1-3)GlcNAc
Method in brief: as §1

[3] = target: Fuc(a1-2)[Gal(a1-3)]Gal(b1-4)GlcNAc
Method in brief: as §1

[4] = target: Fuc(a1-2)[GalNAc(a1-3)]Gal
Method in brief: as §1

[5] = target: Fuc(a1-2)[GalNAc(a1-3)]Gal(b1-4)GlcNAc(b1-2)Man
Method in brief: as §1

[6] = target: Fuc(a1-2)[GalNAc(a1-3)]Gal(b1-4)GlcNAc(b1-2)Man(a1-3)[Fuc(a1-2)[GalNAc(a1-3)]Gal(b1-4)GlcNAc(b1-2)Man(a1-6)]Man(b1-4)GlcNAc(b1-4)GlcNAc
Method in brief: as §1

[7] = target: Fuc(a1-2)[GalNAc(a1-3)]Gal(b1-4)GlcNAc(b1-3)GalNAc
Method in brief: as §1

Fuc(a1-3)GlcNAc = target: Fuc(a1-3)GlcNAc
Method in brief: as §1

[8] = target: Fuc(a1-3)[Gal(b1-4)]GlcNAc(b1-2)Man
Method in brief: as §1

[9] = target: Fuc(a1-3)[GalNAc(b1-4)]GlcNAc
Method in brief: as §1

[10] = target: Gal(a1-3)Gal(b1-3)[Fuc(a1-4)]GlcNAc(b1-2)Man(a1-3)[Gal(a1-3)Gal(b1-3)[Fuc(a1-4)]GlcNAc(b1-2)Man(a1-6)]Man(b1-4)GlcNAc(b1-4)GlcNAc
Method in brief: as §1

[11] = target: Gal(a1-3)Gal(b1-4)[Fuc(a1-3)]GlcNAc(b1-2)Man(a1-3)[Gal(a1-3)Gal(b1-4)[Fuc(a1-3)]GlcNAc(b1-2)Man(a1-6)]Man(b1-4)GlcNAc(b1-4)GlcNAc
Method in brief: as §1

[12] = target: Gal(a1-4)Gal(b1-3)GlcNAc(b1-2)Man(a1-3)[Gal(a1-4)Gal(b1-3)GlcNAc(b1-2)Man(a1-6)]Man(b1-4)GlcNAc(b1-4)GlcNAc
Method in brief: as §1

[13] = target: Gal(a1-4)Gal(b1-4)GlcNAc(b1-3)Gal(b1-4)Glc
Method in brief: as §1

Gal(b1-2)Gal = target: Gal(b1-2)Gal
Method in brief: as §1

[14] = target: Gal(b1-3)GalNAc(b1-4)Gal(b1-4)Glc
Method in brief: as §1

[15] = target: Gal(b1-3)GlcNAc(b1-2)[Gal(b1-3)GlcNAc(b1-6)]Man(a1-6)[Gal(b1-3)GlcNAc(b1-2)Man(a1-3)]Man(b1-4)GlcNAc(b1-4)GlcNAc
Method in brief: as §1

Gal(b1-3)GlcNAc6S = target: Gal(b1-3)GlcNAc6S
Method in brief: as §1

[16] = target: Gal(b1-4)GlcNAc(b1-2)Man(a1-3)[GlcNAc(b1-2)Man(a1-6)]Man(b1-4)GlcNAc(b1-4)GlcNAc
Method in brief: as §1

[17] = target: Gal(b1-4)GlcNAc(b1-3)Gal(b1-4)GlcNAc(b1-3)Gal(b1-4)GlcNAc(b1-3)Gal(b1-4)GlcNAc(b1-2)[Gal(b1-4)GlcNAc(b1-3)Gal(b1-4)GlcNAc(b1-3)Gal(b1-4)GlcNAc(b1-3)Gal(b1-4)GlcNAc(b1-6)]Man(a1-6)[Gal(b1-4)GlcNAc(b1-3)Gal(b1-4)GlcNAc(b1-3)Gal(b1-4)GlcNAc(b1-3)Gal(b1-4)GlcNAc(b1-2)Man(a1-3)]Man(b1-4)GlcNAc(b1-4)[Fuc(a1-6)]GlcNAc
Method in brief: as §1

[18] = target: Gal(b1-4)GlcNAc(b1-3)Gal(b1-4)GlcNAc(b1-3)Gal(b1-4)GlcNAc(b1-3)Gal(b1-4)GlcNAc(b1-3)Gal(b1-4)GlcNAc(b1-2)Man(a1-3)[Gal(b1-4)GlcNAc(b1-3)Gal(b1-4)GlcNAc(b1-3)Gal(b1-4)GlcNAc(b1-3)Gal(b1-4)GlcNAc(b1-3)Gal(b1-4)GlcNAc(b1-2)Man(a1-6)]Man(b1-4)GlcNAc(b1-4)GlcNAc
Method in brief: as §1

[19] = target: Gal(b1-4)GlcNAc(b1-3)Gal(b1-4)GlcNAc(b1-3)Gal(b1-4)GlcNAc(b1-3)Gal(b1-4)GlcNAc(b1-3)Gal(b1-4)GlcNAc(b1-2)[Gal(b1-4)GlcNAc(b1-3)Gal(b1-4)GlcNAc(b1-3)Gal(b1-4)GlcNAc(b1-3)Gal(b1-4)GlcNAc(b1-3)Gal(b1-4)GlcNAc(b1-6)]Man(a1-6)[Gal(b1-4)GlcNAc(b1-3)Gal(b1-4)GlcNAc(b1-3)Gal(b1-4)GlcNAc(b1-3)Gal(b1-4)GlcNAc(b1-3)Gal(b1-4)GlcNAc(b1-2)Man(a1-3)]Man(b1-4)GlcNAc(b1-4)[Fuc(a1-6)]GlcNAc
Method in brief: as §1

Gal4S(b1-4)GlcNAc = target: Gal4S(b1-4)GlcNAc
Method in brief: as §1

Gal6S(b1-3)GlcNAc6S = target: Gal6S(b1-3)GlcNAc6S
Method in brief: as §1

[20] = target: GalNAc(b1-4)GlcNAc(b1-3)GalNAc(b1-4)GlcNAc
Method in brief: as §1

GlcA(b1-6)Gal = target: GlcA(b1-6)Gal
Method in brief: as §1

[21] = target: GlcNAc(a1-4)Gal(b1-4)GlcNAc(b1-3)Gal(b1-4)GlcNAc(b1-3)Gal(b1-4)GlcNAc
Method in brief: as §1

[22] = target: GlcNAc(a1-4)Gal(b1-4)GlcNAc(b1-3)Gal(b1-4)[Fuc(a1-3)]GlcNAc(b1-3)Gal(b1-4)[Fuc(a1-3)]GlcNAc
Method in brief: as §1

[23] = target: GlcNAc(b1-3)Gal(b1-4)GlcNAc(b1-2)Man(a1-3)[GlcNAc(b1-3)Gal(b1-4)GlcNAc(b1-2)Man(a1-6)]Man(b1-4)GlcNAc(b1-4)GlcNAc
Method in brief: as §1

[24] = target: GlcNAc(b1-3)Gal(b1-4)GlcNAc(b1-3)Gal(b1-4)GlcNAc(b1-3)Gal(b1-4)GlcNAc(b1-2)Man(a1-3)[GlcNAc(b1-3)Gal(b1-4)GlcNAc(b1-3)Gal(b1-4)GlcNAc(b1-3)Gal(b1-4)GlcNAc(b1-2)Man(a1-6)]Man(b1-4)GlcNAc(b1-4)[Fuc(a1-6)]GlcNAc
Method in brief: as §1

[25] = target: GlcNAc(b1-3)Gal(b1-4)GlcNAc(b1-3)Gal(b1-4)GlcNAc(b1-3)Gal(b1-4)GlcNAc(b1-2)[GlcNAc(b1-3)Gal(b1-4)GlcNAc(b1-3)Gal(b1-4)GlcNAc(b1-3)Gal(b1-4)GlcNAc(b1-6)]Man(a1-6)[GlcNAc(b1-3)Gal(b1-4)GlcNAc(b1-3)Gal(b1-4)GlcNAc(b1-3)Gal(b1-4)GlcNAc(b1-2)Man(a1-3)]Man(b1-4)GlcNAc(b1-4)[Fuc(a1-6)]GlcNAc
Method in brief: as §1

[26] = target: GlcNAc(b1-3)[GlcNAc(b1-4)][GlcNAc(b1-6)]GlcNAc
Method in brief: as §1

Man(a1-3)[Man(a1-6)]Man = target: Man(a1-3)[Man(a1-6)]Man
Method in brief: as §1

[27] = target: Neu5Ac(a2-3)Gal(b1-3)GlcNAc(b1-3)Gal(b1-3)GlcNAc
Method in brief: as §1

[28] = target: Neu5Ac(a2-3)Gal(b1-3)[Fuc(a1-4)]GlcNAc
Method in brief: as §1

[29] = target: Neu5Ac(a2-3)Gal(b1-3)[Neu5Ac(a2-6)]GalNAc
Method in brief: as §1

[30] = target: Neu5Ac(a2-3)Gal(b1-4)GlcNAc
Method in brief: as §1

[31] = target: Neu5Ac(a2-3)Gal(b1-4)GlcNAc(b1-2)Man
Method in brief: as §1

[32] = target: Neu5Ac(a2-3)Gal(b1-4)GlcNAc(b1-3)Gal(b1-3)GlcNAc
Method in brief: as §1

[33] = target: Neu5Ac(a2-3)Gal(b1-4)GlcNAc6S
Method in brief: as §1

[34] = target: Neu5Ac(a2-3)Gal(b1-4)[Fuc(a1-3)]GlcNAc(b1-3)GalNAc
Method in brief: as §1

[35] = target: Neu5Ac(a2-3)Gal(b1-4)[Fuc(a1-3)]GlcNAc6S
Method in brief: as §1

[36] = target: Neu5Ac(a2-6)Gal(b1-4)GlcNAc(b1-2)Man(a1-6)[Gal(b1-4)GlcNAc(b1-2)Man(a1-3)]Man(b1-4)GlcNAc(b1-4)GlcNAc
Method in brief: as §1

[37] = target: Neu5Ac(a2-6)Gal(b1-4)GlcNAc(b1-2)Man(a1-6)[GlcNAc(b1-2)Man(a1-3)]Man(b1-4)GlcNAc(b1-4)GlcNAc
Method in brief: as §1

[38] = target: Neu5Ac(a2-6)Gal(b1-4)GlcNAc(b1-3)Gal(b1-4)GlcNAc(b1-3)Gal(b1-4)GlcNAc(b1-2)Man(a1-3)[Neu5Ac(a2-6)Gal(b1-4)GlcNAc(b1-3)Gal(b1-4)GlcNAc(b1-3)Gal(b1-4)GlcNAc(b1-2)Man(a1-6)]GalNAc
Method in brief: as §1

[39] = target: Neu5Ac(a2-6)GlcNAc(b1-4)GlcNAc
Method in brief: as §1

[40] = target: Neu5Ac(a2-8)Neu5Ac(a2-8)Neu5Ac(a2-3)[Gal(b1-3)GalNAc(b1-4)]Gal(b1-4)Glc
Method in brief: as §1

Neu5Gc(a2-3)Gal(b1-4)Glc = target: Neu5Gc(a2-3)Gal(b1-4)Glc
Method in brief: as §1

B1: RbmA (Vibrio cholerae), A0A2H4NFB8 (protein)
chain: MSNFKGSIMNKRHYYLASCLALLFSTASYAEVDCELQPVIEANLSLNQNQLASNGGYISSQLGIRNESCETVKFKYWLSIKGPEGIYFPAKAVVGVDTAQQESDALTDGRMLNVTRGFWVPEYMADGKYTVSLQVVAENGEVFKANQEFVKGGDLNSLPELNGLTIDIKNQFGINSVESTGGFVPFTIDLNNGREGEAKVEFWMTAVGPDGLIIPVHSREKWMIIAGNTFSKVRGINFDKSYPAGEYTINAQVVDIVSGERVEQLMTVVKK
- glycan array binding signal (z-score) (Fuc(a1-2)Gal): 0.097
- glycan array binding signal (z-score) [1]: 3.71
- glycan array binding signal (z-score) [2]: 1.13
- glycan array binding signal (z-score) [3]: -0.42
- glycan array binding signal (z-score) [4]: 0.428
- glycan array binding signal (z-score) [5]: -0.393
- glycan array binding signal (z-score) [6]: -0.735
- glycan array binding signal (z-score) [7]: 2.25
- glycan array binding signal (z-score) (Fuc(a1-3)GlcNAc): -0.597
- glycan array binding signal (z-score) [8]: -0.564
- glycan array binding signal (z-score) [9]: -0.002
- glycan array binding signal (z-score) [10]: -0.276
- glycan array binding signal (z-score) [11]: 0.837
- glycan array binding signal (z-score) [12]: 0.508
- glycan array binding signal (z-score) [13]: 0.028
- glycan array binding signal (z-score) (Gal(b1-2)Gal): -0.082
- glycan array binding signal (z-score) [14]: 0.503
- glycan array binding signal (z-score) [15]: -0.69
- glycan array binding signal (z-score) (Gal(b1-3)GlcNAc6S): -0.734
- glycan array binding signal (z-score) [16]: -0.515
- glycan array binding signal (z-score) [17]: 4.03
- glycan array binding signal (z-score) [18]: 5.93
- glycan array binding signal (z-score) [19]: 7.99
- glycan array binding signal (z-score) (Gal4S(b1-4)GlcNAc): 3.32
- glycan array binding signal (z-score) (Gal6S(b1-3)GlcNAc6S): -0.99
- glycan array binding signal (z-score) [20]: 2.09
- glycan array binding signal (z-score) (GlcA(b1-6)Gal): -0.721
- glycan array binding signal (z-score) [21]: 3.48
- glycan array binding signal (z-score) [22]: 4.35
- glycan array binding signal (z-score) [23]: -0.474
- glycan array binding signal (z-score) [24]: 3.92
- glycan array binding signal (z-score) [25]: 0.187
- glycan array binding signal (z-score) [26]: 0.095
- glycan array binding signal (z-score) (Man(a1-3)[Man(a1-6)]Man): 0.76
- glycan array binding signal (z-score) [27]: -0.516
- glycan array binding signal (z-score) [28]: -1.17
- glycan array binding signal (z-score) [29]: 0.382
- glycan array binding signal (z-score) [30]: -0.847
- glycan array binding signal (z-score) [31]: 3.52
- glycan array binding signal (z-score) [32]: -0.862
- glycan array binding signal (z-score) [33]: 3
- glycan array binding signal (z-score) [34]: 3.93
- glycan array binding signal (z-score) [35]: -0.009
- glycan array binding signal (z-score) [36]: -0.289
- glycan array binding signal (z-score) [37]: -0.799
- glycan array binding signal (z-score) [38]: 1.63
- glycan array binding signal (z-score) [39]: -0.396
- glycan array binding signal (z-score) [40]: -0.211
- glycan array binding signal (z-score) (Neu5Gc(a2-3)Gal(b1-4)Glc): 0.337
